KB-V1 cytotox: kills drug-selected multidrug resistant KB-V1 cells; 400,000 compounds, 3.4% hits; Potency, µM (top dose mostly 46.1 µM), most hits filed as cytotoxic; KB-V1 MDR cells viability, CellTiter-Glo, 72 h; AID 1347076; note: nearly all actives have a fitted effect of over 60% in size
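Compound-treated KB-V1 multidrug-resistant cells, 72 h, 37 degrees C; viability by CellTiter-Glo. Fitted qHTS curves give the values.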
TDP1 cell noCPT: qHTS for Inhibitors of human tyrosyl-DNA phosphodiesterase 1 (TDP1): qHTS in cells in absence of CPT. DT40 Tdp1-/- hTDP1 cells, no CPT, ATP luminescence, 48 h. Potency, µM (doses to about 46.2 µM), most hits filed as inhibitors. 420,000 compounds, 15% hits. AID 686978, 2013; note: nearly all actives have a fitted effect of over 55% in size
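Stably hTDP1-transfected Tdp1-null chicken DT40 cells were treated with library compounds minus camptothecin and grown for at least 48 hr at 37 °C, after which cellular ATP was quantified by luminescence.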
KB-3-1 cytotox: kills parental KB-3-1 adenocarcinoma cells. KB-3-1 viability, CellTiter-Glo ATP luminescence, 72 h. Potency, µM (top dose mostly 46.1 µM), actives largely listed as cytotoxic. 400,000 compounds, 1.4% hits. AID 1347075; note: nearly all actives have a fitted effect of over 60% in size
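KB-3-1 cells, DMEM (no phenol red) + 10% FBS; compound by pin transfer, 72 h, 37 °C. Readout: CellTiter-Glo luminescence after 10 min. Data normalized, curve-fitted.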
HT1080-NT tox: kills 2HG-producing HT-1080-NT fibrosarcoma cells; HT-1080-NT fibrosarcoma viability, CellTiter-Glo ATP luminescence, 48 h; Potency, µM (series often up to 46.1 µM), most hits filed as cytotoxic; 360,000 compounds, 1.6% hits; AID 686970;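 note: NT is the 2HG producing partner of a matched IDH1 knockdown line; nearly all actives have a fitted effect of over 55% in size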
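Toxicity toward the 2HG-producing NT line was scored as %Activity, normalised to DMSO and no-cell wells, from CellTiter-Glo luminescence after 48 hours' treatment.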
DT40 TDP1 CPT: growth inhibition of DT40 Tdp1-/-;hTDP1 cells with camptothecin (screen for TDP1 inhibitors). Potency, µM (highest dose often 46.2 µM), hits mostly inhibitors. chicken DT40 Tdp1-/-;hTDP1 cells + 20 nM CPT, ATP luminescence, 48 h. AID 686979. 420,000 compounds, 12% hits; note: nearly all actives have a fitted effect of over 55% in size
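Cell growth measured by CellTiter-Glo luminescence after a minimum 48 h, 37 C compound exposure with 20 nM CPT in Tdp1-knockout DT40 cells stably expressing hTDP1, seeded 400/well; qHTS titration format.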
HT1080 IDH1KD tx: kills HT-1080 cells with IDH1 knockdown. HT-1080 IDH1 knockdown viability, ATP luminescence, 48 h. 360,000 compounds, 2% hits. Potency, µM (titrated, usually from 46.1 µM), usual class: cytotoxic
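Assay cells: HT-1080 with IDH1 knockdown, 750 per well, RPMI/5% FBS. Exposure: 48 h at 37 °C following 2 h pre-incubation. Read: CellTiter-Glo luminescence; fitted concentration-response, curve class assigned.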
Numbers stand for hits; n = inactive; u = inconclusive; x = no result shown; ! = not confirmed by another sample; [ ] = dose if it differs, or a comment. The list is not random: actives were taken first. Their share in the collection is about 19%. Calls come from the whole dose curve; as a rule, active = well fitted curve in the direction sought with a large enough effect; inconclusive = small, poorly fitted or top-dose-only effect, or another doubt; inactive = no such curve, though single readings can be large; an effect the other way counts as inactive or inconclusive.

SMILES | KB-V1 cytotox | TDP1 cell noCPT | KB-3-1 cytotox | HT1080-NT tox | DT40 TDP1 CPT | HT1080 IDH1KD tx
COc1ccc(CCN(CC(=O)NC(C)(C)C)C(=O)Cn2nnc(-c3ccc(C)o3)n2)cc1OC | n | n | n | n | n | n
Fc1cccc(Cl)c1C1Nc2cccc3cccc(c23)N1 | u | 21µM | n | n | 23µM | n
COC(=O)CCCCCn1c(-c2ccccc2)cn2c3c(=O)n(C)c(=O)n(C)c3nc12 | n | u | n | x | n | x
CCOc1ccc(S(=O)(=O)Nc2ccc(C(=O)NN)cc2)cc1 | n | n | n | n | u | n
CN1CCN(c2ccc3c(c2)C2CC3CCN2C(=O)OCc2ccccc2)CC1 (stereo unspecified) | n | u | n | n | u | n
O=C(NCc1ccc2c(c1)OCO2)c1c(O)c2cccc3c2n(c1=O)CCC3 | n | n | n | n | n | n
CC(=O)Oc1ccc(C(=O)Nc2ccc(S(=O)(=O)NCC3CCCO3)cc2)cc1 (stereo unspecified) | n | u | n | n | u | n
CCCCC(CC)COC(=O)CC(C(=O)OCC(CC)CCCC)S(=O)(=O)O (stereo unspecified) | x | u | x | x | n | x
Cc1ccc(SCC(=O)Nc2ccc(-c3nnc(-c4ccco4)o3)cc2)cc1 | n | u | n | u | u | u
Cc1ccc(OCC(=O)Nc2cc(S(=O)(=O)N3CCCCC3)ccc2N2CCN(C)CC2)c(C)c1 | n | 9.2µM | n | n | 15µM | n
CC(C)n1ncc2c(C(=O)Nc3cccc(S(=O)(=O)N(C)C)c3)cc(C3CC3)nc21 | 8.2µM | 9.2µM | u | n | 18µM | n
CC1(C(=O)NCC(F)(F)F)CCN1C(=O)Cc1ccc(-c2ccccc2)cc1 (stereo unspecified) | u | u | u | n | 15µM | n
COc1cccc(NC(=O)C(=O)N2CCOCC2)c1 | n | n | n | n | n | n
CCc1nc2c(OCCC3CCCCC3)cccn2c1N(C)C(=O)CC(C)C | u | 10µM | u | u | 21µM | u
O=C(Nc1cnn(Cc2c(Cl)cccc2Cl)c1)C(c1ccccc1)c1ccccc1 | n | 16µM | n | n | 23µM | n
O=C(O)CCC(=O)NNC(=O)COc1ccc2ccccc2c1Br | n | n | n | n | n | n
CCOc1cc(CNn2cn[nH]c2=S)cc(Cl)c1OCc1ccccc1F | 16µM | 15µM | n | n | u | n
CC(=O)N1CCC[C@@]2(CCN(c3ccncc3)C2)C1 | x | n | x | x | n | x
COc1ccccc1-c1nnc2sc(COc3ccc(Cl)cc3)nn12 | n | 16.4µM | n | n | u | n
COC(=O)c1cccc2c1-c1ccccc1/C2=N/O | u | 13µM | n | u | 16.4µM | u
O=C(Nc1cccc(Cl)c1)Nc1nnc(-c2ccncc2)s1 | u | 5.8µM | 13µM | u | 7.3µM | 10µM
C=C(C)Cn1c(SCC(=O)Nc2cccc(C)c2)nc2sc3c(c2c1=O)CCCC3 | n | 13µM | n | x | 9.2µM | x
COc1ccc(N=Nc2cc(-c3ccccc3)ccc2O)cc1 | n | n | n | n | n | n
COc1ccc(OC)c(-c2cc(-c3cccnc3)nc(N)c2C#N)c1 | 2.59µM | 0.92µM | 2.06µM | 1.84µM | 0.92µM | 1.46µM
CC1CCN(C(=O)COC(=O)c2ccc3c(c2)OCO3)CC1 | n | n | n | n | n | n
SMILES | KB-V1 cytotox | TDP1 cell noCPT | KB-3-1 cytotox | HT1080-NT tox | DT40 TDP1 CPT | HT1080 IDH1KD tx
Cc1ccc(-n2nc(CN3CCOCC3)c(-c3ccccc3)c2N)cc1Cl | n | 21µM | n | n | 29µM | n
Cc1cccc(CNC(=O)CCCn2c(=O)c3cccn3c3ccc(F)cc32)c1 | x | 23µM | x | x | u | x
CC(=O)Nc1ccc(S(=O)(=O)Nc2nc(CN3CCOCC3)nc3sc4c(c23)CCCC4)cc1 | n | u | n | n | n | n
COc1ccc(OC)c(C(=O)COC(=O)COc2ccccc2)c1 | n | 5.8µM | n | n | 15µM | n
COc1ccc(/C=C/C(=O)c2ccccn2)cc1 | n | u | n | u | 20.6µM | u
COc1ccc(C2/C=C\CN(S(=O)(=O)c3ccc(C)cc3)CC(=O)N2Cc2ccc(F)cc2)cc1 (stereo unspecified) | n | 18.4µM | n | n | u | n

Screening data (PubChem BioAssay)
